Laboratory results from PubChem BioAssay.
Calls of active or inactive are those of the source.

Tests used:
[1] = binders of probe aFSTL3 on microarray, primary screen, stem cell growth factor project, biochemical, small-molecule microarray, fluorescence 635/667 (AID 1064); conditions: higher = more signal;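 further: measures binding of the biotinylated anti-FSTL3 antibody to printed compounds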
[2] = binders from COS7 lysate, DM2A8 probe, primary screen, torsin A project, cell lysate, small-molecule microarray, fluorescence 635/667 (AID 1065); conditions: higher = more signal, COS7 lysate expressing mutant human TOR1A
[3] = binders of probe aFGF2 on microarray, primary screen, stem cell growth factor project, biochemical, small-molecule microarray, fluorescence 635/667 (AID 1067); conditions: higher = more signal;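 further: measures binding of biotinylated aFGF2 protein to printed compounds on slides; z-score merges feature fluorescence and signal-to-noise across triplicate slides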
[4] = binders of probe aFGF10 on microarray, primary screen, stem cell growth factor project, biochemical, small-molecule microarray, fluorescence 635/667 (AID 1071); conditions: higher = more signal;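 further: score merges 667 nm spot intensity and signal to noise from triplicate slides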
[5] = biological target: Neurogenic locus notch homolog protein 2 (Homo sapiens) (UniProt Q04721); test: Notch2 binders on small-molecule microarrays, primary screen, biochemical, small-molecule microarray, 635 nm fluorescence, stem cell growth factors (AID 1073); conditions: Notch2 binding, higher = more signal
Chain of Neurogenic locus notch homolog protein 2 (Homo sapiens) (Q04721 whole entry, looked up, canonical isoform): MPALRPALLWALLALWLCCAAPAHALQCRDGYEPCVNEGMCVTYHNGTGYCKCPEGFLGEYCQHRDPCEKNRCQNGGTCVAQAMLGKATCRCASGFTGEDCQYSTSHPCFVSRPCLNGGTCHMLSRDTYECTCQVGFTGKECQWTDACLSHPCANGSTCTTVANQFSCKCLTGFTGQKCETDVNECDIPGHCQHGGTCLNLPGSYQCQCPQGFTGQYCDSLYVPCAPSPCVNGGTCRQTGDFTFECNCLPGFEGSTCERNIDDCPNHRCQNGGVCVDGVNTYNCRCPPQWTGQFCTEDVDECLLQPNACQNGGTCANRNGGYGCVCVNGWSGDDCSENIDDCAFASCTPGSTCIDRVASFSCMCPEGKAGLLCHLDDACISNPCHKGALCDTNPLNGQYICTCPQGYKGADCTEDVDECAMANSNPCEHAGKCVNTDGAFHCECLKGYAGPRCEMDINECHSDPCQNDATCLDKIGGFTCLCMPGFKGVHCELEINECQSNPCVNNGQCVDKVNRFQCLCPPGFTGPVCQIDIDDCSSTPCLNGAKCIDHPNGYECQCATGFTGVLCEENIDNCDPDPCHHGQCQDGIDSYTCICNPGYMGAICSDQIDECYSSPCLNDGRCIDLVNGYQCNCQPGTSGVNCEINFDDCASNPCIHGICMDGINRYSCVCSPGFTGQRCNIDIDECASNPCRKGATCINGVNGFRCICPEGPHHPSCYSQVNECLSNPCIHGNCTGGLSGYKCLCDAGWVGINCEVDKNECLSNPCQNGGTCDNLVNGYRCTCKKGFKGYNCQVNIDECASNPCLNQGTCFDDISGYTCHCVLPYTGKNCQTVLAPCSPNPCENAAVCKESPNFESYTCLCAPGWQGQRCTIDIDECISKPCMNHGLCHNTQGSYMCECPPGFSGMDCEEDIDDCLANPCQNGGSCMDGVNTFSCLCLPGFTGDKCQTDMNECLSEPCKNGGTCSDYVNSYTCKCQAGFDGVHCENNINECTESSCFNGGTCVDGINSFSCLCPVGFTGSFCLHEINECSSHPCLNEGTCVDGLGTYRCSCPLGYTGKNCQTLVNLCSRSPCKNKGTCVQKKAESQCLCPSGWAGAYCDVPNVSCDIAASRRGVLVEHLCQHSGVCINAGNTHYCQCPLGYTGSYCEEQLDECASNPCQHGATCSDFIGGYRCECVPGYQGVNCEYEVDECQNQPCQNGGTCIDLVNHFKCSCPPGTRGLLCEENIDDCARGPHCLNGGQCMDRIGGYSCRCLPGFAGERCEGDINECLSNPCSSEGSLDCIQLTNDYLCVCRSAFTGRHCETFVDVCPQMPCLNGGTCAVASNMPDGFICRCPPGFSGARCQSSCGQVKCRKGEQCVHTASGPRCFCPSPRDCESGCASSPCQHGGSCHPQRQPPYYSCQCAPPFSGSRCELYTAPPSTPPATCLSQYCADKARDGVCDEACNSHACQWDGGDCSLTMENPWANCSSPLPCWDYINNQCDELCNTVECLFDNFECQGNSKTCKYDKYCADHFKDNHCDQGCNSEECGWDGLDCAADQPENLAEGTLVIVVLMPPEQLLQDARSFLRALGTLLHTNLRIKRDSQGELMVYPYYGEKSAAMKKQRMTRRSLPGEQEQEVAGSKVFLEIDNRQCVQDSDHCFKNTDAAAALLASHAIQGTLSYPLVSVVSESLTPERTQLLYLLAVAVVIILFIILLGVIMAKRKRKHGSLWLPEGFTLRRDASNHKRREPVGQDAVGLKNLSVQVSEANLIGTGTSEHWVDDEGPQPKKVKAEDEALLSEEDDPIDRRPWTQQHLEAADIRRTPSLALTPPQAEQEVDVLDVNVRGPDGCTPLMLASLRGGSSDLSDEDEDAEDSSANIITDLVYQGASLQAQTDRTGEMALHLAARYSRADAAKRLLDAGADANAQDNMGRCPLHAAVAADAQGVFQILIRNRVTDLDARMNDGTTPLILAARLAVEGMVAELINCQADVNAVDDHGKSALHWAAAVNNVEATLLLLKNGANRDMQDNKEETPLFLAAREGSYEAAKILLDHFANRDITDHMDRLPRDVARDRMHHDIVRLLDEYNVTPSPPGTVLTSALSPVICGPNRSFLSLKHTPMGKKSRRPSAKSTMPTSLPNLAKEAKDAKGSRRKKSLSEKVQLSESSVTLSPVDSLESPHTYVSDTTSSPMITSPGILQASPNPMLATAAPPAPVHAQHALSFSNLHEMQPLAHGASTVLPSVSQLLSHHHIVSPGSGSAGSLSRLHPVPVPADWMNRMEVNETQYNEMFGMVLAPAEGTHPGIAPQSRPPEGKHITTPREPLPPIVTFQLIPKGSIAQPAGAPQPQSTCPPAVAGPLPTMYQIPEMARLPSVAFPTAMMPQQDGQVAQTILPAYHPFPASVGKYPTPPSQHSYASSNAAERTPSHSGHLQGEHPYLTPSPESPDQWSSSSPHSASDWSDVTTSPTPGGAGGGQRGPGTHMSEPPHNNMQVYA

[6] = biological target: Pro-neuregulin-1, membrane-bound isoform (Homo sapiens) (UniProt Q02297); test: NRG1 binders on small-molecule microarrays, primary screen, psychiatric disease protein project, biochemical, small-molecule microarray, fluorescence 635/667 (AID 1075); conditions: NRG1 binding, 635 nm fluorescence, higher = more signal;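 further: score combines 667 nm spot fluorescence with signal to noise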
Chain of Pro-neuregulin-1, membrane-bound isoform (Homo sapiens) (Q02297 whole entry, looked up, the tested form may be a part, canonical isoform): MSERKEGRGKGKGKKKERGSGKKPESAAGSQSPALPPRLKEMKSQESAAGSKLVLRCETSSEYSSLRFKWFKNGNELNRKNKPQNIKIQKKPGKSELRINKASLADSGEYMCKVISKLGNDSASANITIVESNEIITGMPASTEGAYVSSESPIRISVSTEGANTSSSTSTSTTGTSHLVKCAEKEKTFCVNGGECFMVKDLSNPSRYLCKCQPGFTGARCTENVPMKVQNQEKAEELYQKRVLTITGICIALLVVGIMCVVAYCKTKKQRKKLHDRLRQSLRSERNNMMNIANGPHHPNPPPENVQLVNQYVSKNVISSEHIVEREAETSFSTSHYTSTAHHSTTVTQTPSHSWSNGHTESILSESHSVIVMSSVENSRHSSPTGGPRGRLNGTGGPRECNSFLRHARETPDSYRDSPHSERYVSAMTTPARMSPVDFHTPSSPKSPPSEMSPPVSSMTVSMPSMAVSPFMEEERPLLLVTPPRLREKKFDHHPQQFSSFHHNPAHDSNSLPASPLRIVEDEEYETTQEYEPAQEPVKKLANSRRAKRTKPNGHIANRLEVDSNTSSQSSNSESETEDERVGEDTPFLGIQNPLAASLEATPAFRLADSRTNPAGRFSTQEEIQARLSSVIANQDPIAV

[7] = tested on: Neuregulin-1 EGF-like domain; test: binders of neuregulin-1 EGF-like domain, primary screen, biochemical, small-molecule microarray, 635 nm fluorescence (AID 1081); conditions: small-molecule microarray binding, higher = more signal;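 further: binding of the protein to compounds printed on small-molecule microarray slides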
[8] = FRG1 promoter luciferase signal modulators, primary screen, FRG1 inhibition for FSHD, cell-based, C2C12 myotubes, firefly/Renilla luciferase, luminescence (AID 1084); conditions: higher = more signal, called active from +8 up or from −8 down
[9] = binders of probe aFST on microarray, primary screen, stem cell growth factor project, biochemical, small-molecule microarray, fluorescence 635/667 (AID 1086); conditions: higher = more signal;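 further: score merges 667 nm fluorescence with signal-to-noise of each printed compound spot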
[10] = binders of probe aHhip on microarray, primary screen, stem cell growth factor project, biochemical, small-molecule microarray, fluorescence 635/667 (AID 1087); conditions: higher = more signal;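 further: score merges spot fluorescence at 667nm with spot signal to noise ratio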
[11] = tested on: PRMT1 (protein arginine N-methyltransferase 1); test: PRMT1 binders on small-molecule microarrays, primary screen, biochemical, small-molecule microarray, 635 nm fluorescence (AID 1088); conditions: small-molecule microarray binding, higher = more signal;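 further: binding of Prmt1 protein to compounds spotted on small-molecule microarray slides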
[12] = yeast growth modulation, basal conditions, primary screen, YJM789 clinical isolate, OD600, 24 h (AID 1089);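 further: growth of clinical yeast isolate S. cerevisiae YJM 789 seeded 1000 cells per well; test concentration not given here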; conditions: S. cerevisiae YJM789 growth, higher = more signal, called active from +8 up or from −8 down
[13] = fission yeast growth modulation, primary screen, strain 972, OD600, 24 h, no modulator (AID 1090);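 further: basal condition with compound alone and no growth modifier present; test concentration not given here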; conditions: S. pombe 972 growth, higher = more signal, called active from +8 up or from −8 down
[14] = S. cerevisiae growth modulation with rapamycin, primary screen, strain BY4716, OD600, 96 h (AID 1091); conditions: higher = more signal, called active from +8 up or from −8 down; further: test concentration not given here
[15] = biological target: Torsin-1A-interacting protein 2 (Homo sapiens) (UniProt Q8NFQ8); test: LULL1 binders on small-molecule microarray, primary screen, cell lysate, human LULL1 lysate, 635/667 nm fluorescence (AID 1092); conditions: hLULL1 lysate binding, 635 nm fluorescence, higher = more signal;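 further: probe is lysate of COS7 cells overexpressing human LULL1; score merges per-feature 667 nm fluorescence with signal-to-noise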
Chain of Torsin-1A-interacting protein 2 (Homo sapiens) (Q8NFQ8 whole entry, looked up): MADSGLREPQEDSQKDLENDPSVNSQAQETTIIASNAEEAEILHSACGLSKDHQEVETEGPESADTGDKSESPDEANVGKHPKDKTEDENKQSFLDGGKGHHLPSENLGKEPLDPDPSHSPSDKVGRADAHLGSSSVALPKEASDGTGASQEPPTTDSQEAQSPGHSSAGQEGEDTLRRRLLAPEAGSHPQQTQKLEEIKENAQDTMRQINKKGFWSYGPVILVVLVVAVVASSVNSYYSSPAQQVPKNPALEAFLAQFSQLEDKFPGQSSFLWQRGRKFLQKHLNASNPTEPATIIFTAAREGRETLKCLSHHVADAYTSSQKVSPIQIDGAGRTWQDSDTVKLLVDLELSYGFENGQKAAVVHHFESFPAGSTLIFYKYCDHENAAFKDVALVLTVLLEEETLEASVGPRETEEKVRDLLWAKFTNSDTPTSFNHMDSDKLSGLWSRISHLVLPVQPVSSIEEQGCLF

[16] = E. coli growth modulation, two-sided OD650, primary screen, E. coli filamentation project, strain DRC41, 24 h (AID 1093); conditions: OD650, 24 h, higher = more signal, called active from +8 up or from −8 down;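 further: MC1000 strain lacking acrAB efflux and sulA so SOS filamentation is blocked; test concentration not given here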
[17] = small-molecule microarray binders of probe aLefty2, primary screen, biochemical, biotinylated probe, 635/667 nm fluorescence (AID 1094); conditions: higher = more signal;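 further: score merges spot fluorescence near 667 nm with spot signal-to-noise ratio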
[18] = tested on: Noggin (protein binding on small-molecule microarray); test: Noggin binders on small-molecule microarray, primary screen, biochemical, 635/667 nm fluorescence (AID 1095); conditions: 635 nm fluorescence, higher = more signal;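 further: score merges 667 nm feature fluorescence with signal to noise over triplicate slides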
[19] = biological target: Neurogenic locus notch homolog protein 3 (Homo sapiens) (UniProt Q9UM47); test: NOTCH3 binders on small-molecule microarray, primary screen, biochemical, 635/667 nm fluorescence (AID 1096); conditions: NOTCH3 binding, 635 nm fluorescence, higher = more signal
[20] = small-molecule microarray binders of probe aEGFR, primary screen, biochemical, biotinylated probe, 635/667 nm fluorescence (AID 1097); conditions: higher = more signal;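 further: probe is a biotinylated anti-EGFR antibody binding compounds printed on slides; score combines fluorescence near 667 nm and signal to noise of each spot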

| SMILES | composite z-score [1] | composite z-score [2] | composite z-score [3] | composite z-score [4] | composite z-score [5] | composite z-score [6] | composite z-score [7] | z-score [8] | composite z-score [9] | composite z-score [10] | composite z-score [11] | z-score [12] | z-score [13] | z-score [14] | composite z-score [15] | z-score [16] | composite z-score [17] | composite z-score [18] | composite z-score [19] | composite z-score [20] |
| --- | --- | --- | --- | --- | --- | --- | --- | --- | --- | --- | --- | --- | --- | --- | --- | --- | --- | --- | --- | --- |
| CCc1cc2c(nc1CC)CCN(CCC(C)=NO[C@@H](C)c1cn([C@H](CO)Cc3ccccc3)nn1)C2 | -0.0739 | 0.39 | -0.123 | 0.112 | -0.0274 | 0.373 | -0.0269 | 0.704 (inactive) | 0.283 | 0.115 | -0.329 | 0.687 (inactive) | 0.22 (inactive) | -0.215 (inactive) | 0.559 | -0.189 (inactive) | 0.0336 | 0.42 | 0.438 | -0.0679 |
| CCOC(=O)[C@H](Cc1ccccc1)NC(=O)CCC1CC(OC(=O)NCCc2ccc(F)cc2)CC2(CCCC(COC(=O)NCCc3ccc(Cl)cc3)O2)O1 (stereo not given in full) | -0.431 | -0.0057 | -0.0523 | 0.248 | 0.622 | 0.843 | 0.872 | 0.301 (inactive) | 0.233 | 0.0623 | 1.13 | 0.154 (inactive) | 1.04 (inactive) | 0.851 (inactive) | 1.83 | 0.822 (inactive) | -0.174 | 0.658 | 0.924 | -0.0687 |
| CO[C@@H]1COC(=O)[C@@H]2CCCN2C(=O)[C@@H](C)COC(=O)CC=C[C@H]1C | -0.776 | 0.313 | -0.122 | 0.397 | 0.5 | 0.0187 | 1.02 | 0.719 (inactive) | 0.271 | 0.607 | 1.41 | -0.414 (inactive) | 0.0992 (inactive) | -1.14 (inactive) | 0.882 | -0.152 (inactive) | -0.0438 | 1.18 | 0.943 | -0.0788 |
| CO[C@H]1COC(=O)CC=C[C@H](C)[C@@H](OC)COC(=O)[C@@H](C)NC(=O)CC=C[C@@H]1C | -0.548 | 1.9 | -0.177 | 0.0365 | -0.411 | -0.255 | 0.515 | 0.447 (inactive) | -0.251 | -0.196 | 1.53 | -1.02 (inactive) | 0.0386 (inactive) | -1.67 (inactive) | -1.92 | -0.804 (inactive) | -0.148 | 1.54 | 0.0946 | -0.0727 |
| CO[C@H]1COC(=O)[C@@H](C)COC(=O)[C@@H](OCc2ccccc2)C=C[C@@H]1C | -0.133 | -0.606 | -0.121 | 0.206 | -0.663 | -0.297 | -0.546 | -0.412 (inactive) | -0.155 | 0.0277 | 0.0714 | 1.3 (inactive) | -0.204 (inactive) | 1.03 (inactive) | -0.424 | 0.075 (inactive) | -0.357 | 0.172 | -0.165 | -0.0363 |
| CCc1cc2c(nc1CC)CCN(CCC(C)=NO[C@H](C)c1cn([C@H](CO)Cc3ccccc3)nn1)C2 | 0.111 | 0.985 | -0.0154 | 0.0116 | -0.0913 | 0.107 | 0.595 | 0.834 (inactive) | -0.129 | -0.249 | 1.05 | -0.563 (inactive) | -0.484 (inactive) | -0.112 (inactive) | 0.461 | -0.0004 (inactive) | 0.0336 | 0.336 | -0.171 | -0.142 |
| CCc1cc2c(nc1CC)CCN(CCC(C)=NOC[C@H]1O[C@H](c3ccccc3)C=C[C@@H]1Oc1ccc(OC)cc1)C2 | 0.0529 | 0.732 | -0.178 | -0.147 | -0.391 | 0.121 | 0.734 | 1.39 (inactive) | 0.0567 | 0.12 | 0.841 | -0.837 (inactive) | -5.85 (inactive) | -0.473 (inactive) | 0.825 | -0.782 (inactive) | -0.164 | 0.0346 | 0.215 | -0.0549 |
| CCOC(=O)[C@H](CC(C)C)NC(=O)CCC1CC(OC(=O)NCc2ccc3c(c2)OCO3)CC2(CCCC(COC(=O)NCC3CCCCC3)O2)O1 (stereo not given in full) | -0.203 | 1.06 | -0.11 | 0.443 | 0.6 | 0.292 | 1.02 | 0.807 (inactive) | 0.293 | -0.255 | 1.24 | 0.192 (inactive) | -0.0848 (inactive) | -0.113 (inactive) | 1.49 | 0.409 (inactive) | -0.323 | 0.553 | 1.09 | -0.109 |
| C[C@@H](c1ccccc1)N1C(=O)[C@H]2[C@H]3[C@H](O)[C@H](O)CC(=O)[C@H]3CC[C@H]2C1=O | -0.483 | 0.107 | -0.0878 | 0.443 | 0.896 | 0.286 | 0.477 | -0.12 (inactive) | 0.0442 | -0.0994 | 0.157 | -0.394 (inactive) | -0.197 (inactive) | 0.134 (inactive) | 0.461 | 0.541 (inactive) | -0.0483 | 0.482 | 0.521 | -0.108 |
| CCOC(=O)[C@H](CC(C)C)NC(=O)CCC1CC(OC(=O)NCc2cccc3ccccc23)CC2(CCCC(COC(=O)NCCc3ccc(Cl)cc3)O2)O1 (stereo not given in full) | -0.318 | -0.19 | -0.0797 | 0.293 | 0.461 | 0.533 | 0.744 | 1.83 (inactive) | -0.001 | -0.0994 | 0.333 | -1.16 (inactive) | -0.858 (inactive) | -0.164 (inactive) | 1.04 | -0.0339 (inactive) | -0.188 | 0.434 | 0.741 | -0.0334 |
| CCOC(=O)[C@H](CC(C)C)NC(=O)CCC1CC(OC(=O)NCc2ccc3c(c2)OCO3)CC2(CCCC(COC(=O)NCC(c3ccccc3)c3ccccc3)O2)O1 (stereo not given in full) | -0.354 | -0.168 | -0.0692 | 0.229 | 0.129 | 0.49 | 1.17 | 2.69 (inactive) | 0.344 | -0.0994 | 0.915 | 0.417 (inactive) | 0.707 (inactive) | 0.34 (inactive) | 1.6 | 0.344 (inactive) | -0.145 | 0.617 | 0.79 | -0.0177 |
| C#CCCCON=C1[C@H]2CCn3c(=O)n(C)c(=O)n3[C@H]2[C@H](O)[C@@H]2O[C@H]12 | -0.454 | 0.588 | 0.0624 | 0.382 | 1.05 | -0.0714 | 0.58 | 0.678 (inactive) | 0.159 | 0.535 | -0.677 | 0.516 (inactive) | -0.377 (inactive) | 0.658 (inactive) | -0.0133 | -0.305 (inactive) | -0.132 | 1.18 | 0.891 | -0.148 |
| COc1ccc(COC(=O)NN=C2C[C@@H](O)[C@@H](O)[C@@H]3[C@@H]4C(=O)N(c5cccc(Oc6ccccc6)c5)C(=O)[C@@H]4CC[C@@H]23)cc1 | 0.809 | -0.107 | -0.0363 | -0.135 | -0.423 | -0.0521 | -0.265 | 0.331 (inactive) | 0.88 | 0.262 | -0.184 | 1.15 (inactive) | 0.897 (inactive) | 0.752 (inactive) | 0.624 | 0.301 (inactive) | 0.162 | -0.516 | -0.732 | -0.0953 |
